Test systems include NCI-H23 lung; NCI-H226 lung; NCI-H322M lung; HOP-62 NSCLC; NCI-H460 lung; HOP-92 NSCLC; NCI-H522 lung; A549/ATCC NSCLC; 786-0 renal; COLO 205 colon; DU-145 prostate; K-562 leukemia; MALME-3M melanoma; MDA-MB-231 breast; RXF 393 renal; SF-268 CNS; SF-295 CNS; SF-539 CNS; UACC-257 melanoma; M14 melanoma.
Holding throughout (assay): NCI-60 one-dose screen, 48 h (100 = growth as untreated, 0 = no growth, -100 = all killed)
What all share (settings): 10 µM unless noted

Each structure is given as a SMILES string. The panel holds about 83,000 compounds, 20% with a hit somewhere; the sample as a whole holds those more often.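 Negative percent growth values reflect cell death: -40 means 40% of the cells present at the start died, and -100 means all died.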 A number with no mark means an inactive call. Activity calls are given as the source filed them. How the source made its calls: active means growth percent below 10; inactive means the rest.

This passage reports growth results from PubChem BioAssay (NCI).

Consider `COCCCNc1nc(NC(=O)c2cc(Br)cc(C(F)(F)F)c2)cc(-c2cccnc2)n1`, for which the growth with NCI-H23 lung is 103%; in the assay with NCI-H226 lung, 91.8%; with NCI-H322M lung it was 99.9%; in the assay with HOP-62 NSCLC, 91.8%; in the assay with NCI-H460 lung, 85.7%; with HOP-92 NSCLC, 57.9%. Besides, the growth in the assay with NCI-H522 lung is 83.6%; with A549/ATCC NSCLC, 82%; with 786-0 renal, 85.8%; in the assay on COLO 205 colon it was 96.4%; in the assay with DU-145 prostate, 100%; with K-562 leukemia, 73.3%. In addition, the growth was 99.7% with MALME-3M melanoma; 75.8% with MDA-MB-231 breast; 103% in the assay with RXF 393 renal; 90.5% with SF-268 CNS; 89.2% in the assay on SF-295 CNS; 94% in the assay with SF-539 CNS. Moreover, the growth in the assay with UACC-257 melanoma is 91%; with M14 melanoma, 96.5%.
As for `Cc1cccc(C[C@H](NC(=O)Nc2ccc(C)cc2F)C(=O)N[C@@H]2C(=O)N3C[C@H](O)C[C@H]3C(=O)N3CCN(C)C[C@H]3C(=O)N[C@@H](C)C(=O)N3C[C@H](C)C[C@H]3C(=O)O[C@H]2C)c1`, the growth in the assay on NCI-H23 lung was 38.1%; in the assay on NCI-H226 lung, 53.9%; in the assay with NCI-H322M lung, 73.3%; in the assay on HOP-62 NSCLC, 57.9%; in the assay on NCI-H460 lung, 42.5%; in the assay with HOP-92 NSCLC, 38.9%. For the same compound, the growth in the assay on NCI-H522 lung is 38%; in the assay with A549/ATCC NSCLC, 43.5%; in the assay with 786-0 renal, 84.2%; with COLO 205 colon it was 12.4%; in the assay with DU-145 prostate, 38.4%; in the assay on K-562 leukemia, 23.1%. For the same compound, the growth with MALME-3M melanoma is 39.9%; in the assay on MDA-MB-231 breast, 18.7%; in the assay with RXF 393 renal it was 79.1%; with SF-268 CNS it was 31.6%; with SF-295 CNS it was 45%; in the assay with SF-539 CNS it was 50.7%. The growth with UACC-257 melanoma is 27.3%; in the assay on M14 melanoma, 79.9%.
As for `C=CC1=C(C)C2=NC1=CC1=NC(=CC3=C(C)C4=C(O)C(C(=O)O)C(=C5NC(=C2)C(C)C5CCC(=O)O)C4=N3)C(CC)=C1C` (stereo not given), the growth was 107% with NCI-H23 lung; 97.5% in the assay with NCI-H226 lung; 112% with NCI-H322M lung; 121% in the assay on HOP-62 NSCLC; 107% in the assay with NCI-H460 lung; 108% in the assay on HOP-92 NSCLC. Further, the growth with NCI-H522 lung was 116%; in the assay with A549/ATCC NSCLC it was 94.6%; in the assay on 786-0 renal it was 113%; in the assay with COLO 205 colon, 114%; in the assay with DU-145 prostate it was 113%; with K-562 leukemia, 106%. Moreover, the growth with MALME-3M melanoma is 125%; in the assay on MDA-MB-231 breast, 121%; in the assay with RXF 393 renal, 125%; with SF-268 CNS, 107%; in the assay with SF-295 CNS, 116%; in the assay on SF-539 CNS, 106%. Also, the growth in the assay with UACC-257 melanoma is 115%; with M14 melanoma, 104%.
Take `O=[N+]([O-])c1cc([N+](=O)[O-])c(C(F)(F)F)cc1NN=C(c1ccc(O)cc1)c1ccc(O)cc1`: the growth in the assay with NCI-H23 lung is -15.7% (active); with NCI-H226 lung, 78.6%; with NCI-H322M lung, 113%; with HOP-62 NSCLC, -55.4% (active); with NCI-H460 lung it was -37.8% (active); in the assay with HOP-92 NSCLC it was 108%. Further, the growth with NCI-H522 lung was -61.5% (active); with A549/ATCC NSCLC, -60.4% (active); in the assay on 786-0 renal, -27.5% (active); in the assay on COLO 205 colon, -11% (active); with DU-145 prostate it was 114%; in the assay with K-562 leukemia, 103%. In addition, the growth was 117% in the assay on MALME-3M melanoma; 83.2% in the assay with MDA-MB-231 breast; -57.8% (active) in the assay on RXF 393 renal; 88% in the assay with SF-268 CNS; 110% with SF-295 CNS; -64.7% (active) in the assay on SF-539 CNS. In addition, the growth was -61% (active) in the assay with UACC-257 melanoma and -47.8% (active) in the assay on M14 melanoma.
As for `Cc1cc(-c2ccc(N=Nc3c(S(=O)(=O)O)cc4cc(S(=O)(=O)O)cc(N)c4c3O)c(C)c2)ccc1N=Nc1cc(S(=O)(=O)O)c2ccccc2c1O`, the growth in the assay with NCI-H23 lung was 92.2%; in the assay on NCI-H226 lung, 90%; in the assay with NCI-H322M lung, 86.5%; in the assay with HOP-62 NSCLC it was 93.8%; in the assay on NCI-H460 lung, 107%; with HOP-92 NSCLC, 89.6%. The growth in the assay on NCI-H522 lung was 101%; in the assay on A549/ATCC NSCLC it was 97.2%; in the assay on 786-0 renal it was 104%; with COLO 205 colon it was 110%; in the assay with DU-145 prostate, 112%; in the assay on K-562 leukemia, 98%. Further, the growth with MALME-3M melanoma was 89%; in the assay with MDA-MB-231 breast, 92.4%; with RXF 393 renal, 107%; in the assay on SF-268 CNS, 95.6%; in the assay on SF-295 CNS it was 103%; in the assay with SF-539 CNS it was 88.4%. For the same compound, the growth in the assay with UACC-257 melanoma was 97.7%; with M14 melanoma it was 101%.
With `c1ccc(-c2nnc(-c3c[nH]c4ncccc34)s2)cc1`, the growth in the assay on NCI-H23 lung is 92.6%; in the assay on NCI-H226 lung, 87.9%; in the assay with NCI-H322M lung it was 95.7%; in the assay with HOP-62 NSCLC it was 98.6%; with NCI-H460 lung, 96.4%; in the assay on HOP-92 NSCLC, 104%. The growth in the assay on NCI-H522 lung was 87.7%; in the assay with A549/ATCC NSCLC, 95.6%; with 786-0 renal it was 104%; with COLO 205 colon it was 115%; in the assay on DU-145 prostate it was 87.4%; in the assay on K-562 leukemia, 83.9%. Also, the growth was 88% in the assay with MALME-3M melanoma; 86.8% in the assay with MDA-MB-231 breast; 94.5% with RXF 393 renal; 86.2% in the assay with SF-268 CNS; 96.8% in the assay on SF-295 CNS; 96.9% with SF-539 CNS. Moreover, the growth in the assay with UACC-257 melanoma is 109%; in the assay with M14 melanoma it was 97.8%.
For the compound `CCn1cc(-c2cc(-c3ccc(Cl)cc3)nc(N)n2)c(-c2ccc(Br)cc2)n1`, the growth is 79.4% in the assay on NCI-H23 lung; 86.1% in the assay on NCI-H226 lung; 92.6% in the assay on NCI-H322M lung; 74.7% in the assay on HOP-62 NSCLC; 95.4% in the assay with NCI-H460 lung; 74.2% with HOP-92 NSCLC. Also, the growth was 48.7% in the assay with NCI-H522 lung; 64.7% in the assay with A549/ATCC NSCLC; 89.4% with 786-0 renal; 85.7% in the assay with COLO 205 colon; 99.4% with DU-145 prostate; 77.4% with K-562 leukemia. Moreover, the growth is 93.8% in the assay with MALME-3M melanoma; 60.6% with MDA-MB-231 breast; 94.8% with RXF 393 renal; 94.8% with SF-268 CNS; 84.3% with SF-295 CNS; 87.3% in the assay with SF-539 CNS. Moreover, the growth was 73.5% in the assay on UACC-257 melanoma and 74.5% in the assay with M14 melanoma.
On to `CCOC(=O)c1sc2nc(-c3cc(OC)c(OC)c(OC)c3)nc(N3CCOCC3)c2c1C`, for which the growth in the assay with NCI-H23 lung is 27.6%; in the assay on NCI-H226 lung it was 44.7%; in the assay on NCI-H322M lung it was 48.2%; in the assay on HOP-62 NSCLC, 77.1%; in the assay on NCI-H460 lung, 17.5%; in the assay on HOP-92 NSCLC, -15% (active). The growth with NCI-H522 lung is 12.1%; in the assay with A549/ATCC NSCLC, 28.9%; in the assay on 786-0 renal, 51.8%; in the assay on COLO 205 colon it was 26.5%; with DU-145 prostate, 48.3%; in the assay with K-562 leukemia, 24.2%. Moreover, the growth was 9.78% (active) with MALME-3M melanoma; 44.9% with MDA-MB-231 breast; 32.3% with RXF 393 renal; 40.1% in the assay with SF-268 CNS; 40.3% in the assay with SF-295 CNS; 50.4% in the assay on SF-539 CNS. Further, the growth in the assay on UACC-257 melanoma is 51.7%; in the assay with M14 melanoma, 38.4%.
